Tau fibril FP: inhibitors of human tau fibril formation; P10636; Potency, µM (doses to about 57.7 µM), hits mostly inhibitors; K18 P301L tau heparin fibrillization, Alexa594 FP, 6 h; 280,000 compounds, 0.39% hits; also: nearly all actives have a fitted effect of over 55% in size
Target sequence (P10636 561-689 P618L limits assumed): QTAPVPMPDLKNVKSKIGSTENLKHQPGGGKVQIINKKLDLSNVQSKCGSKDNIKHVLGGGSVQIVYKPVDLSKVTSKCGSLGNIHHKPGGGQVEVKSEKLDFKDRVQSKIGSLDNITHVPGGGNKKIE
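Recombinant K18 P301L […], labeled with Alexa 594 at 0.24 uM over 15 uM unlabeled; heparin inducer 20 uM final; 37 C, 6 hr; FP endpoint.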
Tau fluor counter: counter-screen for tau fibril formation inhibitors; tau K18 P301L Alexa594 fluorescence, heparin fibrillization; Potency, µM (series often up to 57.7 µM); 280,000 compounds, 0.93% hits; also: nearly all actives have a fitted effect of over 55% in size
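Human K18 P301L tau (15 uM unlabeled plus 0.24 uM Alexa 594-labeled, final) in 100 mM sodium acetate pH 7 was mixed with compound and 20 uM heparin and incubated 6 hr at 37 C.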
Coupling enz: inhibits coupling enzyme system, counter-screen for aldolase hits; 290,000 compounds, 0.67% hits; coupling enzyme system counterscreen, AmpLite Red fluorescence; activity change, negative = inhibition, % at 58.2 µM, hits read low; in the data active = activity change below about -30%
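Counterscreen lacking aldolase: glyceraldehyde-3-phosphate coupling-enzyme reagent preincubated 10 min at RT with compound (at 57.5 uM final), then substrate/coupling system with AmpLite Red added; fluorescence read at 525/598 nm after 20 min RT.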
Sfp inh: blocks B. subtilis Sfp PPTase activity; Biochemical Sfp PPTase activity, qHTS; Q9F4F7; 310,000 compounds, 3.5% hits; Potency, µM, most hits filed as inhibitors;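 also: the enzyme is Sfp with the accession as filed and its product quenches rhodamine fluorescence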
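With Hepes-Na pH 7.6 buffer containing 10 mM MgCl2, Sfp (15 nM) modified BHQ-2-YbbR (12.5 uM) using rhodamine-CoA (5 uM). Two reads 30 minutes apart at 525/598 nm yielded each well's rate.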
Tau fibril ThT: inhibitors of human tau fibril formation, thioflavin T binding; P10636; recombinant tau K18 P301L (four-repeat tau fragment), heparin-induced fibrillization, ThT fluorescence; Potency, µM (top dose mostly 57.4 µM), actives largely listed as inhibitors; 270,000 compounds, 2.1% hits; also: nearly all actives have a fitted effect of over 55% in size
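Recombinant human tau K18 fragment […] carrying P301L, 15 uM unlabeled plus 0.24 uM Alexa 594-labeled, was fibrillized with 20 uM heparin in 100 mM sodium acetate pH 7 for 6 hr at 37 C; 30 uM ThT fluorescence read after 1 hr.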
Numbers stand for hits; [ ] = remark or other dose. Shown are actives, neighbours in structure and some others; about 5.2% of the full set was active somewhere. Unless noted, calls follow the shape of the dose curve; as a rule, active = well fitted curve in the direction sought with a large enough effect; inconclusive = small, poorly fitted or top-dose-only effect, or another doubt; inactive = no such curve, though single readings can be large; an effect the other way counts as inactive or inconclusive.

Results for CCOc1cc(/C=N/Nc2cccc(C(=O)O)c2)ccc1OC(=O)c1ccccc1 ?
Tau fibril FP: inactive; Tau fluor counter: inconclusive; Coupling enz: inactive; Sfp inh: inactive; Tau fibril ThT: inconclusive

What do the screens show for `COc1cccc(CNC(=O)CCCN2C(=O)CSc3c2c(C)nn3-c2ccccc2)c1`?
Tau fibril FP: inactive; Tau fluor counter: inactive; Tau fibril ThT: inactive

How did O=C(Cn1c(=O)n(Cc2ccco2)c(=O)c2sc3ccccc3c21)Nc1ccc(F)cc1F do in these assays?
Tau fibril FP: inconclusive; Tau fluor counter: inactive; Tau fibril ThT: inactive

Results for CCCC[C@]12Cc3cc(OC)c(OC)cc3C(O1)c1c(cc(-c3ccccc3)oc1=O)O2 ?
Coupling enz: inactive; Sfp inh: inactive

What do the screens show for `COc1cccc(Cn2c(=O)c(-c3ccccc3)nc3cnc(N4CCNCC4)nc32)c1`?
Coupling enz: inactive; Sfp inh: inactive

How did Nc1ccc(-c2nc3ccc(-c4nc5ccccc5o4)cc3[nH]2)cc1 do in these assays?
Tau fibril FP: inactive; Tau fluor counter: 16µM[quencher]; Coupling enz: inactive; Sfp inh: inactive; Tau fibril ThT: 8.9µM

How did O=C1C[C@H](c2ccccc2Cl)N1S(=O)(=O)c1ccccc1[N+](=O)[O-] do in these assays?
Coupling enz: inactive; Sfp inh: inactive

Results for COCCNC(=O)CSc1nc2ccc(N3CCOCC3)cc2c(=O)n1Cc1ccc(OC)cc1 ?
Tau fibril FP: inactive; Tau fluor counter: inconclusive; Coupling enz: -39; Sfp inh: inconclusive; Tau fibril ThT: inconclusive

How did CCOc1cccc2oc(-c3ccccc3Cl)cc(=O)c12 do in these assays?
Tau fibril FP: inactive; Tau fluor counter: inactive; Coupling enz: inactive; Sfp inh: inactive; Tau fibril ThT: inactive

Results for C=CCSc1nc(-c2ccc3c(c2)OCO3)cc(C(F)(F)F)c1C#N ?
Tau fibril FP: inactive; Tau fluor counter: inactive; Coupling enz: inactive; Sfp inh: 18µM; Tau fibril ThT: inactive

Results for CCN1CCN(c2nnc(-n3cccc3C(=O)NCc3ccccc3OC)s2)CC1 ?
Tau fibril FP: inactive; Tau fluor counter: inactive; Tau fibril ThT: inactive

How did Nc1c(C(=O)Nc2ccc(Cl)cc2F)sc2nc(-c3cccs3)ccc12 do in these assays?
Tau fibril FP: inactive; Tau fluor counter: 2.2µM[quencher]; Tau fibril ThT: inconclusive

What do the screens show for `CC1=C(C(=O)O)N2C(=O)C(NC(=O)c3ccccc3Cl)C2SC1` (centres undefined)?
Coupling enz: inactive; Sfp inh: 8.9µM

Results for O=[N+]([O-])c1ccc(N=Nc2ccc(O)cc2O)cc1 ?
Tau fibril FP: inactive; Tau fluor counter: 14.1µM[quencher]; Coupling enz: inactive; Sfp inh: inactive; Tau fibril ThT: 2.51µM

How did Cc1c(C(=O)NCc2cccc(Cl)c2)sc2ncnc(N(C)C3CCCCC3)c12 do in these assays?
Tau fibril FP: inactive; Tau fluor counter: inactive; Tau fibril ThT: inactive

What do the screens show for `Oc1ccc(-c2nc(-c3ccc(O)c(O)c3)cs2)cc1`?
Tau fibril FP: inactive; Tau fluor counter: 13µM[quencher]; Coupling enz: inactive; Sfp inh: 79µM; Tau fibril ThT: 3.2µM

What do the screens show for `Cc1ccc(/C=N/n2c(-c3ccncc3)n[nH]c2=S)o1`?
Tau fibril FP: inactive; Tau fluor counter: inactive; Coupling enz: inactive; Sfp inh: 25µM; Tau fibril ThT: inactive

Results for S=c1[nH]nc(COc2ccccc2)n1/N=C/c1ccccc1Br ?
Coupling enz: inactive; Sfp inh: inactive

What do the screens show for `CCN1CCOC(=O)C1CC(=O)Nc1cc(C)cc(C)c1` (centres undefined)?
Tau fibril FP: inactive; Tau fluor counter: inactive; Tau fibril ThT: inconclusive

Results for Cc1[nH]c2ccccc2c1SCC(=O)N1CCCCC1 ?
Tau fibril FP: inactive; Tau fluor counter: inconclusive; Coupling enz: inactive; Sfp inh: inactive; Tau fibril ThT: inconclusive

How did C=CCN1C(=O)/C(=C/c2ccc(OC)cc2)S/C1=N/c1nccs1 do in these assays?
Tau fibril FP: inactive; Tau fluor counter: inactive; Coupling enz: inactive; Sfp inh: inactive; Tau fibril ThT: inactive

How did O=C(NCc1ccc(F)cc1)c1cccc(N2CCCS2(=O)=O)c1 do in these assays?
Tau fibril FP: inactive; Tau fluor counter: inactive; Tau fibril ThT: inactive

How did C/C(=N/NC(N)=S)c1ccccc1[N+](=O)[O-] do in these assays?
Tau fibril FP: inactive; Tau fluor counter: inactive; Coupling enz: inactive; Sfp inh: 22µM; Tau fibril ThT: inactive

What do the screens show for `O=S(=O)(Nc1cccc(Cl)c1)c1ccc2[nH]c3c(c2c1)CCCCCC3`?
Tau fibril FP: inconclusive; Tau fluor counter: 8.9µM[quencher]; Tau fibril ThT: inactive

Results for O=C(CCn1nnc2ccccc21)Nc1nnc(Cc2ccccc2)s1 ?
Tau fibril FP: inactive; Tau fluor counter: inactive; Coupling enz: inactive; Sfp inh: 50µM; Tau fibril ThT: inconclusive

How did O=C(/C=C/c1cn(CC(O)CN2CCCCCC2)c2ccccc12)c1ccc(Br)cc1 (centres undefined) do in these assays?
Tau fibril FP: inactive; Tau fluor counter: inconclusive; Tau fibril ThT: 22µM

How did COc1ccc(C(=O)/C(Br)=C/C(=O)O)cc1 do in these assays?
Sfp inh: inactive

What do the screens show for `COc1ccc(-c2n[nH]c(C(F)(F)F)c2-c2cc3ccccc3o2)c(O)c1`?
Tau fibril FP: inactive; Tau fluor counter: inconclusive; Coupling enz: inactive; Sfp inh: inactive; Tau fibril ThT: 17.8µM

What do the screens show for `CS(=O)(=O)NC(=O)CCC/C=C\C[C@H]1C(=O)C[C@@H](O)[C@@H]1/C=C/[C@@H](O)COc1ccccc1`?
Coupling enz: inactive; Sfp inh: inactive

Results for N#CC1=C(SCC(=O)c2ccc(Br)cc2)NC2=C(C(=O)CCC2)C1c1ccco1 (centres undefined) ?
Tau fibril FP: inactive; Tau fluor counter: inconclusive; Coupling enz: inactive; Sfp inh: inactive; Tau fibril ThT: 14µM

What do the screens show for `O=C(CN1C(=O)CCSc2ccc(S(=O)(=O)N3CCCC3)cc21)Nc1cccc(F)c1`?
Tau fibril FP: inactive; Tau fluor counter: inactive; Tau fibril ThT: inactive

What do the screens show for `Cc1ccc(N2CCN(C(=O)c3cccs3)CC2)cc1C`?
Coupling enz: inactive; Sfp inh: 50µM

How did NC(=O)c1ccc(-c2ccc(Br)cc2)o1 do in these assays?
Tau fibril FP: inactive; Tau fluor counter: inactive; Coupling enz: inactive; Sfp inh: inactive; Tau fibril ThT: inactive

Results for COc1ccc(N2C(=O)/C(=C/c3cccnc3)NC2=S)cc1 ?
Tau fibril FP: inactive; Tau fluor counter: inactive; Coupling enz: inactive; Sfp inh: inactive; Tau fibril ThT: inactive

Screening data: PubChem BioAssay, National Center for Advancing Translational Sciences (NCATS)
